The record followed here is PubChem BioAssay.

Inconclusive results are not listed. Activity calls are given as the source filed them.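 The calls were made as follows, unless noted: active = inhibition above the screen-wide mean plus 3 SD, about 51%; inactive = the rest.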

Assay [1] in a line: yeast TOR pathway RPL19A-GFP modulators, primary screen, cell-based, S. cerevisiae, multiplex flow cytometry (AID 1862; in the data active = percent of DMSO control GFP below about 86%;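 also: lower values mimic rapamycin by blocking the RPL19A rise seen in DMSO cells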). Particulars: S. cerevisiae RPL19A-GFP strain, flow cytometry fluorescence, 3 h; at 10 µM; stronger effect = lower value.
Assay [2] is described as follows: modulators of MEP2-GFP levels in yeast, primary screen, S. cerevisiae, multiplex flow cytometry (AID 1867;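 active = GFP response, as percent of the DMSO control, above the screen-wide mean plus 3 SD, about 139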;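 also: median GFP channel fluorescence of barcode-gated MEP2-GFP cells measured by flow cytometry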). Particulars: S. cerevisiae MEP2-GFP strain, 3 h, at 10 µM, stronger effect = higher value, 100% means same as DMSO wells. On the technique in general: In flow cytometry, cells or beads pass a laser one at a time.
A short description of assay [3]: modulators of CIT2-GFP expression in yeast, primary screen, S. cerevisiae, GFP fusion, multiplex flow cytometry (AID 1870;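 active = percent response above a set limit, the screen-wide mean plus 3 SD, cut at about 130% in these data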;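 also: barcoded CIT2-GFP strain pooled with four other GFP strains with rapamycin as positive control; median GFP fluorescence per well over plate mean of DMSO wells so 100% = DMSO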). To be noted: 3 h, at 10 µM, stronger effect = higher value.
Assay [4] can be described thus: modulators of LAP4-GFP expression in yeast, primary screen, S. cerevisiae, multiplex flow cytometry (AID 1873;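 active = GFP signal, as percent of the solvent control, above the screen mean plus 3 SD, about 149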). To be noted: 3 h, at 10 µM, stronger effect = higher value.
Assay [5] in a line: modulators of AGP1-GFP expression in yeast TOR pathway, primary screen, cell-based, multiplex flow cytometry, S. cerevisiae (AID 1887;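 active = GFP signal above the screen-wide mean plus 3 SD, that is over about 124.5% of the solvent control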;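 also: AGP1-GFP fusion strain of S. cerevisiae within a five-strain barcoded multiplex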). Particulars: 3 h, at 10 µM, stronger effect = higher value.
Assay [6] is described as follows: inhibitors of CD8+ T cell-vesicle binding, pilot screen, LFA-1/ICAM-1 modulator project, MLPCN validation set, flow cytometry (AID 2523;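 active = response below a set limit, under 55% cells CD8-positive and vesicle-bound, and CD8 cells' 90th-percentile brightness under 279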;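 as to vesicle binding response: mean PE anti-B7-1 fluorescence of CD8+ cells relative to row control; 100% = QL9-loaded vesicles with DMSO vehicle in the same plate row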). To be noted: 2C mouse CD8+ T cells, at 7 µM, stronger effect = lower value; double positive events: measured here: CD8+/vesicle+ event percentage.
The target of assay [7] is Integrin beta-1 (Homo sapiens) + Integrin alpha-4 (Homo sapiens) (UniProt P13612+P05556). In words: inhibition of HUTS-21 binding to VLA-4, pilot screen, VLA-4 allosteric modulator project, U937 cells, HUTS-21 mAb, flow cytometry, validation set (AID 2674;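 active = inhibition above 50%, about 3 SD of the validation set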;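 also: antibody binding induced by the VLA-4 ligand LDV present at three times its Kd; 0% = LDV ligand with antibody and no compound and 100% = antibody without LDV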). Particulars: HUTS-21 LIBS mAb binding, at 6.7 µM, stronger effect = higher value, binding induced by LDV ligand.
Sequence of Integrin beta-1 (Homo sapiens) + Integrin alpha-4 (Homo sapiens) (P05556 whole entry, looked up): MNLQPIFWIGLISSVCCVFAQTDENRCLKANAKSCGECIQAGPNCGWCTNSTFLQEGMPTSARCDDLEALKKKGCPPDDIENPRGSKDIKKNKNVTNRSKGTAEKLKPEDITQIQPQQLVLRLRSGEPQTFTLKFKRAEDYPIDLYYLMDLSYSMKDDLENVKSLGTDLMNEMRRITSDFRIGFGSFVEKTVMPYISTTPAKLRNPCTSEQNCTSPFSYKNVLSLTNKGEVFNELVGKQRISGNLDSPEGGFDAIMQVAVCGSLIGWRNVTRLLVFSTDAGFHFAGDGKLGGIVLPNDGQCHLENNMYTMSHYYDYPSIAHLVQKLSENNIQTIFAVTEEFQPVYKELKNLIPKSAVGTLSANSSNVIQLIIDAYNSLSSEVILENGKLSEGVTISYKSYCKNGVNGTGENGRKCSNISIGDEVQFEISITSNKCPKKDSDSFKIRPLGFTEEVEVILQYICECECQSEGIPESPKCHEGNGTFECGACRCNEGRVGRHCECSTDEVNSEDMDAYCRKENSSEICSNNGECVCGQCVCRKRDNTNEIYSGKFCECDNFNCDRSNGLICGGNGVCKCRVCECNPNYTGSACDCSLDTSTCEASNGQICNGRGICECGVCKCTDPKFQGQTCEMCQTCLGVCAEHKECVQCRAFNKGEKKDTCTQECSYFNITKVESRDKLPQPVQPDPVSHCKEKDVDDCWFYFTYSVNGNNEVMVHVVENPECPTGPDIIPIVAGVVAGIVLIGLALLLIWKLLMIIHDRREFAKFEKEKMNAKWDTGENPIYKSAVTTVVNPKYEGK
Sequence of Integrin beta-1 (Homo sapiens) + Integrin alpha-4 (Homo sapiens) (P13612 whole entry, looked up): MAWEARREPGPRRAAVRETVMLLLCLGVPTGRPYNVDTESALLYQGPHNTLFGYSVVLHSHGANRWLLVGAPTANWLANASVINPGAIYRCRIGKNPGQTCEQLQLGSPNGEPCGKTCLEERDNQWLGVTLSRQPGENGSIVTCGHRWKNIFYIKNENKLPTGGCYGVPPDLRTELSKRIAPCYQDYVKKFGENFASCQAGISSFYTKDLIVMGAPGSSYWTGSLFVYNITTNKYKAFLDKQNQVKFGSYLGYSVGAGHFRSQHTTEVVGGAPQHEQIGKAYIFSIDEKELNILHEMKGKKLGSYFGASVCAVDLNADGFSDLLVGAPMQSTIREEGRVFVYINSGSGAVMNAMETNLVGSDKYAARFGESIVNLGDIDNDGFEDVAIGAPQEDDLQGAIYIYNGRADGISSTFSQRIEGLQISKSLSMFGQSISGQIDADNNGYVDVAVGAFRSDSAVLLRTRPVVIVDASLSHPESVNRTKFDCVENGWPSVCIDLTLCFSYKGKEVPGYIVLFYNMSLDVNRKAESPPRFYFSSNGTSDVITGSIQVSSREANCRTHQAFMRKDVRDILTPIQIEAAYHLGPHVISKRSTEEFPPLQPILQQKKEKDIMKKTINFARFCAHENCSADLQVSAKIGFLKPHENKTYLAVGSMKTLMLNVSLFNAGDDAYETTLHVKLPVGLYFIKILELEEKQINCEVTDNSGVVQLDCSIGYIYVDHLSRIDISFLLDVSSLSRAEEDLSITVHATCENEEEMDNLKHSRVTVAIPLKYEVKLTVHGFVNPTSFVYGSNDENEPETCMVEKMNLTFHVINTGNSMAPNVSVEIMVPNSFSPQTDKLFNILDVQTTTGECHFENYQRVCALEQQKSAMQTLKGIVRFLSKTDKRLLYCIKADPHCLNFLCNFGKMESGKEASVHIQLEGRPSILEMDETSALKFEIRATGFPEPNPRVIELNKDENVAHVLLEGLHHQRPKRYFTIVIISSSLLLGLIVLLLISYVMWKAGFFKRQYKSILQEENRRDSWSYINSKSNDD
Assay [8] is described as follows: superoxide lowering in aged yeast cells, pilot screen, validation compound set (AID 2706;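 active = superoxide response below 65% of plate, a cut near 3 SD across the whole screen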;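 also: yeast exposed to compound for one week at 30 degrees C before staining; 100% = mean of all compound wells on the same plate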). To be noted: S. cerevisiae aging, superoxide DHE fluorescence; at 10 µM; stronger effect = lower value.
In assay [9] the target is Beta-adrenergic receptor kinase 1 (Homo sapiens) (UniProt P25098). In words: GRK2 binders displacing RNA aptamer, biochemical, validation, human GRK2, bead flow cytometry (AID 488806;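 active = aptamer binding inhibition above 30%, about 3 SD of noise from non-fluorescent compounds; inactive = inhibition at or below 30%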). To be noted: bead-bound GRK2, FAM-aptamer displacement, at 10 µM, stronger effect = higher value.
Sequence of Beta-adrenergic receptor kinase 1 (Homo sapiens) (P25098 whole entry, looked up): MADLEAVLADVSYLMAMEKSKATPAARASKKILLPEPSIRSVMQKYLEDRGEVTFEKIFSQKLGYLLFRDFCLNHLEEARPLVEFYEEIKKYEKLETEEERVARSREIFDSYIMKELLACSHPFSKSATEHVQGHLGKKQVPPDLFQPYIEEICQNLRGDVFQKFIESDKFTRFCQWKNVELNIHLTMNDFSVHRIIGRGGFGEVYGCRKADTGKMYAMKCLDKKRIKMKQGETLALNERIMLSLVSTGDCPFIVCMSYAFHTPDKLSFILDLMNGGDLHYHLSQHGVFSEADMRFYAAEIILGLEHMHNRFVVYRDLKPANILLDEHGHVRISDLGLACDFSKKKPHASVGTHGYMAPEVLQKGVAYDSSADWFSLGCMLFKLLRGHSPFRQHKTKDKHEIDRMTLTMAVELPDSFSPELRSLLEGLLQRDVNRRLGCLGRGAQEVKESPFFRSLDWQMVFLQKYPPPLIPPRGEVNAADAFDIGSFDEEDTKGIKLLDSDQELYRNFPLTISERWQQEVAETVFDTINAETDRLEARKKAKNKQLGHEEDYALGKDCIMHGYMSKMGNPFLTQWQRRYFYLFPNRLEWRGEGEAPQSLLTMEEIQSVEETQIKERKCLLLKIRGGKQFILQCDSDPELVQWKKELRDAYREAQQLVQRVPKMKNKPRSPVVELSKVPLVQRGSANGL
For assay [10], the target named is Beta-2 adrenergic receptor (Homo sapiens) (UniProt P07550). In words: beta2AR agonists driving receptor internalization, pilot screen, cell-based, FAP fluorogen, flow cytometry, validation set (AID 504459;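 active = percent response above 42, roughly 3 SD of non-fluorescent test compounds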;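 also: agonist-driven loss of surface beta2AR via internalization measured by FAP dye flow cytometry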). Particulars: Am2.2-beta2AR cells, FAP surface receptor flow cytometry; at 10 µM; stronger effect = higher value.
Sequence of Beta-2 adrenergic receptor (Homo sapiens) (P07550 whole entry, looked up): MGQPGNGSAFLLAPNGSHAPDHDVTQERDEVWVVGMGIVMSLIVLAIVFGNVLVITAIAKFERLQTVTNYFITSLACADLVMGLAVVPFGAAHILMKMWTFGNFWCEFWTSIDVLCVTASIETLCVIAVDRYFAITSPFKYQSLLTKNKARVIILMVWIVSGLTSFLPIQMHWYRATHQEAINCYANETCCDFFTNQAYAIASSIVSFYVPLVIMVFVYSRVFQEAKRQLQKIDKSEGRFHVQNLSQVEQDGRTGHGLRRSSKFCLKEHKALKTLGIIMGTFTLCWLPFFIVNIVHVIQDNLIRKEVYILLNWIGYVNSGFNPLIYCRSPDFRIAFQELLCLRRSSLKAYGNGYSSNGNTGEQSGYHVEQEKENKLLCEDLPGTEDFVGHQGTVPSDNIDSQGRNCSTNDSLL
Assay [11] addresses AP-2 complex subunit beta (Homo sapiens) (UniProt P63010). In words: inhibitors of arrestin peptide binding to AP2, pilot screen, biochemical, validation set, GST-AP2 beads, flow cytometry (AID 504541;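 active = inhibition above 54%, about 3 SD of non-fluorescent compounds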;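 also: AP2 carries R879A mutation and is captured from E. coli lysate; bead-bound FITC arrestin peptide fluorescence measuring arrestin peptide binding to AP2; 0% = DMSO wells and 100% = excess unlabeled arrestin peptide control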). To be noted: FITC arrestin peptide, at 10 µM, stronger effect = higher value, AP2 beta2 appendage fragment, R879A mutant.
Assay [12] can be described thus: yeast V-ATPase proton transport modulators, S. cerevisiae, pHLuorin, HTS validation (AID 504600; in the data active = response above about 15%;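 also: plate controls were DMSO for no effect and reference compound for full effect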). To be noted: S. cerevisiae pHLuorin cytosolic pH, at 10 µM, stronger effect = higher value.
For assay [13], the system named is anti-desmoglein-3 scFv antibody binding to human DSG3. The experiment in a line: inhibitors of anti-DSG3 scFv binding to DSG3, pilot screen, biochemical, validation compound set, bead-based, flow cytometry (AID 588368;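 active = binding below the plate cutoff, the plate median minus 3 SD, with a reading above zero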;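 also: signal is the median channel fluorescence of bead-bound GFP antibody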). To be noted: Protein G beads, DSG3-Fc, scFv-GFP binding, at 10 µM, stronger effect = lower value.
Assay [14] can be described thus: inhibitors of fungal efflux pumps CDR1, CDR2, MDR1, pilot screen, validation compound set, multiplex, phenotypic (AID 588506;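 active = efflux inhibition above 0.42, the validation set average plus 4 SD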;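 also: Nile Red retained in cells so higher fluorescence means more efflux inhibition; 0 = negative control wells and 1 = enniatin B 25 µM full block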). Particulars: S. cerevisiae pump-expressing triplex, Nile Red efflux flow cytometry; at 10 µM; stronger effect = higher value; the pumps come from Candida albicans.
Assay [15] deals with ATP-binding cassette sub-family B member 6 (Homo sapiens) (UniProt Q9NP58). In words: ABCB6 transporter inhibitors, pilot screen, K562-ABCB6 cells, flow cytometry, validation set (AID 588550).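 Also: 0% = DMSO wells and 100% = benzethonium chloride 70 µM positive control.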 To be noted: K562-ABCB6 porphyrin accumulation, 1 h, at 10 µM, stronger effect = higher value.
Sequence of ATP-binding cassette sub-family B member 6 (Homo sapiens) (Q9NP58 whole entry, looked up): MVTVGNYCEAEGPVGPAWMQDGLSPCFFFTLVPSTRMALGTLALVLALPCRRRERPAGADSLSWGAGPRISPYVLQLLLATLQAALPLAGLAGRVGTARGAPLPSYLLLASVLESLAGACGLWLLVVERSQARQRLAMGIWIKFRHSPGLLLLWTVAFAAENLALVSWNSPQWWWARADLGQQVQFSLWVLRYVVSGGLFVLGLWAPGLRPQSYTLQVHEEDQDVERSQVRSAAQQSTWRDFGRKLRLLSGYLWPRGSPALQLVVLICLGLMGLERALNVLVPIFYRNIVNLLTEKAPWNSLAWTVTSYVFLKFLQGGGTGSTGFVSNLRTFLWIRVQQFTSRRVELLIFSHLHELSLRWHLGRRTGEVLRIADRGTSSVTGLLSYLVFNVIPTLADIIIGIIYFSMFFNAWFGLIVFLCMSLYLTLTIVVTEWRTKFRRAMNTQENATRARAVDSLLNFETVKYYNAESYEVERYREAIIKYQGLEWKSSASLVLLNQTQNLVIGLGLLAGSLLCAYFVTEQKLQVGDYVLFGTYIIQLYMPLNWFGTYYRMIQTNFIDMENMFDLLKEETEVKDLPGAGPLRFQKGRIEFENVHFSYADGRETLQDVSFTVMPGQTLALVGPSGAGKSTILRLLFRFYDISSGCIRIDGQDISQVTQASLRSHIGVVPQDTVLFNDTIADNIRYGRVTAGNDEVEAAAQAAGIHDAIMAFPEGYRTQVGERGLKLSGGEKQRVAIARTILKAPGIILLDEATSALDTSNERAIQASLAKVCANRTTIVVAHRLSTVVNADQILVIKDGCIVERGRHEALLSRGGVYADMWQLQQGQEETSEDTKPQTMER
Assay [16] in a line: promoters of myeloid differentiation in arrested cells, primary screen, cell-based, GFP/MAC1 double positive, flow cytometry, validation set (AID 588685;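 active = differentiation response of at least 50%, scaled between solvent and reference control, from cells with both markers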;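 also: compound exposure lasts four days before antibody staining and flow analysis; 0% = DMSO wells and 100% = 5 µM fulvestrant positive control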). Particulars: ER-HoxA9 marrow cells, stronger effect = higher value, normalized: vehicle 0, fulvestrant 100.

Sequence of AP-2 complex subunit beta (Homo sapiens) (P63010 whole entry, looked up, the tested form may be a part, one chain of several): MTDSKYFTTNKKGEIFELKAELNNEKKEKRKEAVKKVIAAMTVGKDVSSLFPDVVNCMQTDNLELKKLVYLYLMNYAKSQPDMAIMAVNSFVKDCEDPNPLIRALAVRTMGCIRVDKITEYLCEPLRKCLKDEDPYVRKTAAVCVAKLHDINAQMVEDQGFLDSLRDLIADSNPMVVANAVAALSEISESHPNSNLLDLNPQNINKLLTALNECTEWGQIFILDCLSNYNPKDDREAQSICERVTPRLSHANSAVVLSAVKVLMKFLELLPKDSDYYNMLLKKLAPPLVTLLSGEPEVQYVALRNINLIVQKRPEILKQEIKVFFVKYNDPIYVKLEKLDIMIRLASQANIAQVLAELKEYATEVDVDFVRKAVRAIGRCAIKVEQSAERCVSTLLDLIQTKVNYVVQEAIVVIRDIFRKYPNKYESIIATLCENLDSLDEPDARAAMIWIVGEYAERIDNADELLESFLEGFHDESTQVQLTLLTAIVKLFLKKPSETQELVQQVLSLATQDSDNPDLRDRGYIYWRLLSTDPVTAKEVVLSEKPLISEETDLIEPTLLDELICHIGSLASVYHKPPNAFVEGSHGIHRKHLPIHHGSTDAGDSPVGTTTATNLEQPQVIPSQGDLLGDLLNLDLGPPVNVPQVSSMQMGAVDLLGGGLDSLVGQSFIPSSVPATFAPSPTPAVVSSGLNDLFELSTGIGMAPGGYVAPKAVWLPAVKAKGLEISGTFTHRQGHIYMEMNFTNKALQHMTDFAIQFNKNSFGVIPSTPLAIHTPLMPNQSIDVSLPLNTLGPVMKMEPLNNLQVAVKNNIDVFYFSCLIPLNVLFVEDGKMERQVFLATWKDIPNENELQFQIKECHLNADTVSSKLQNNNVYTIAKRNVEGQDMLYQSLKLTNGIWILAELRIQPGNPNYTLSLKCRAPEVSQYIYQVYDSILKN

For orientation: inhibition means the change of the read-out against control, counted positive when it falls. Regarding `COc1cc(C(=S)N(C)C)ccc1O`, the percent of DMSO control GFP in [1] was 107% (inactive). Besides, the GFP response vs DMSO in assay [2] is 104% (inactive); in assay [4], 92.6% (inactive). The percent response of DMSO control in [3] was 113% (inactive). Besides, the GFP response, % of DMSO in assay [5] was 116% (inactive). For the same compound, in assay [6], the double positive events worked out at 62.6%. Besides, the vesicle binding response in assay [6] is 115% (inactive). The inhibition was -11.8% (inactive) in assay [7], -1.41% (inactive) in assay [11] and -8% (inactive) in [15]. The superoxide response (% of plate) in [8] was 92.7% (inactive). Also, the aptamer binding inhibition in assay [9] was -1% (inactive). Moreover, the response in assay [10] is 8.54% (inactive); in assay [12], 3.06% (inactive). The binding (% of control) in [13] was 101% (inactive). For the same compound, in assay [14], the efflux inhibition (fraction of control) is -0.005 (inactive). Further, in assay [16], the differentiation response was 15.9% (inactive).
Turning to `CC(C)NS(=O)(=O)c1ccc(OCC(=O)Nc2cccc(F)c2)cc1`, in assay [1], the percent of DMSO control GFP was 101% (inactive). The GFP response vs DMSO is 98.7% (inactive) in assay [2] and 89.3% (inactive) in assay [4]. Further, the percent response of DMSO control in assay [3] is 106% (inactive). Further, in assay [5], the GFP response, % of DMSO was 92.4% (inactive). The compound further registered a double positive events in assay [6] of 59.7%. The vesicle binding response in assay [6] is 143% (inactive). Moreover, the values for the inhibition in assay [7], in [11] and in assay [15] were -11.8% (inactive), 5.6% (inactive) and 7% (inactive), respectively. Moreover, the superoxide response (% of plate) in assay [8] is 95.1% (inactive). The aptamer binding inhibition in assay [9] was 3% (inactive). The response in [10] is 3.73% (inactive); in assay [12] it was -2.45% (inactive). In addition, the binding (% of control) in [13] was 98.5% (inactive). In addition, the efflux inhibition (fraction of control) in assay [14] was 0.22 (inactive). The differentiation response in assay [16] is -10.4% (inactive).
For `Cc1ccccc1N1C(N)=NC(N)=NC1(C)C`, the percent of DMSO control GFP in [1] was 102% (inactive). The figures for the GFP response vs DMSO in [2] and in [4] were 103% (inactive) and 94.8% (inactive), respectively. In addition, the percent response of DMSO control in [3] was 108% (inactive). Moreover, in [5], the GFP response, % of DMSO is 104% (inactive). This compound also came in with a double positive events in assay [6] of 63%. Besides, the vesicle binding response in [6] is 135% (inactive). The inhibition in assay [7] is -9.13% (inactive); in assay [11] it was -7.13% (inactive); in assay [15], 20% (inactive). In addition, the superoxide response (% of plate) in assay [8] was 96.3% (inactive). Further, the aptamer binding inhibition in assay [9] was 0% (inactive). In addition, the results for the response in assay [10] and in assay [12] were 7.98% (inactive) and 1.38% (inactive), respectively. The binding (% of control) in [13] was 104% (inactive). Besides, the efflux inhibition (fraction of control) in [14] was -0.28 (inactive). In addition, the differentiation response in assay [16] was -19.2% (inactive).
With `CCOC(=O)N1CCc2[nH]c3ccc(C)cc3c2C1`, the percent of DMSO control GFP in [1] was 95.5% (inactive). Moreover, the GFP response vs DMSO in [2] was 102% (inactive); in assay [4] it was 140% (inactive). For the same compound, in [3], the percent response of DMSO control is 103% (inactive). For the same compound, the GFP response, % of DMSO in assay [5] was 103% (inactive). In [6], this compound gave a double positive events of 64.6%. In addition, in assay [6], the vesicle binding response was 175% (inactive). For the same compound, the inhibition is -3.67% (inactive) in assay [7], 4.56% (inactive) in assay [11] and -9% (inactive) in [15]. In addition, the superoxide response (% of plate) in assay [8] was 110% (inactive). Further, the aptamer binding inhibition in [9] is -1% (inactive). The response is -9.79% (inactive) in assay [10] and 14.9% (inactive) in [12]. Moreover, the binding (% of control) in assay [13] was 105% (inactive). In assay [14], the efflux inhibition (fraction of control) is 0.25 (inactive). Besides, the differentiation response in assay [16] is -4% (inactive).
Turning to `CC(=O)[C@@]1(O)CC[C@H]2[C@@H]3C[C@H](C)C4=CC(=O)C=C[C@]4(C)[C@@]3(F)[C@@H](O)C[C@@]21C`, the percent of DMSO control GFP in assay [1] was 102% (inactive). Moreover, the results for the GFP response vs DMSO in assay [2] and in assay [4] were 134% (inactive) and 93% (inactive), respectively. Further, the percent response of DMSO control in [3] was 110% (inactive). In assay [5], the GFP response, % of DMSO was 95.2% (inactive). In assay [6], this compound returned a double positive events of 63.3%. Further, the vesicle binding response in [6] was 157% (inactive). Further, the values for the inhibition in assay [7], in assay [11] and in assay [15] were 2.58% (inactive), 32.1% (inactive) and 9% (inactive), respectively. Also, the superoxide response (% of plate) in assay [8] is 99.4% (inactive). Also, the aptamer binding inhibition in assay [9] is 5% (inactive). Moreover, the response in assay [10] is -0.53% (inactive); in assay [12], -3.11% (inactive). Further, the binding (% of control) in assay [13] was 101% (inactive). Besides, the efflux inhibition (fraction of control) in assay [14] is -0.35 (inactive). Also, the differentiation response in [16] is 9.83% (inactive).
